Compounds without any hit were thinned out: in the full panel of roughly 79,000, 15% have a hit. Values without a mark were called inactive. Calls of active or inactive are those of the source. Rule as the data show it: active = growth inhibition above about 70%; inactive = the rest.

The nature of one experiment: NCI Yeast Anticancer Drug Screen. Data for the mgt1 strain (AID 153). The note with it: S. cerevisiae mgt1 mutant growth inhibition; at 1.2 µM; active compounds read high. An outline of the steps:
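Growth inhibition relative to vehicle controls was scored for the mgt1 yeast strain after compound exposure.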
`O=C(O)c1ccccc1/C=N/N=C1c2ccccc2-c2ccccc21`: the growth inhibition was -1%.

On to `O=C1CC(=O)c2ccccc21`, for which the growth inhibition was -1%.

Take `Nc1ncnc2c1ncn2C1OC(CO)CC1O` (stereo not drawn): the growth inhibition is -37%.

The same experiment, now with this note: S. cerevisiae mgt1 mutant growth inhibition; at 3.7 µM; active compounds read high.
In the case of `CS(=O)(=O)SCc1ccc([N+](=O)[O-])cc1`, the growth inhibition is -4%.

Regarding `Cc1csc(=S)n1OC(=O)NC1CCCCC1`, the growth inhibition is 99% (active).

For the molecule `CCOc1ccc(NC(=O)C2=C(C)NC(C)=C(C(=O)Nc3ccc(OCC)cc3)C2c2cccc([N+](=O)[O-])c2)cc1`, the growth inhibition is -2%.

`CC(C)(C)N=C(NO)c1ccccc1`: the growth inhibition is 1%.

Regarding `CCCCC/C(=C(\C#N)C(=O)OCC)c1ccccc1`, the growth inhibition is -2%.

As to `O=C(NCCCl)Sc1ccc(Cl)cc1`, the growth inhibition is -2%.

As for `O=C1Nc2ccc(Br)cc2C1=Nc1ccc2c(c1)OCO2`, the growth inhibition was -32%.

On to `CCC(C)OC(=O)Nc1ccc(C)c(NC(=O)OC(C)CC)c1` (stereo not drawn), for which the growth inhibition was -2%.

As for `O=C(O)c1cc2ccc(Cl)cc2c(O)c1C1=CCCCC1`, the growth inhibition was -15%.

As for `CN(C)Cc1cc(N=Nc2ccc(Cl)cc2)ccc1OC(=O)c1ccccc1`, the growth inhibition is 1%.

For the molecule `CN1CCN(C(=O)/C=C/C(=O)c2ccccc2)CC1`, the growth inhibition was 10%.

`CCCC/C=C/C(C)(C(=O)OCC)C(=O)OCC`: the growth inhibition was -4%.

In the case of `Cc1nc(-c2cc3cc([N+](=O)[O-])ccc3oc2=O)cs1`, the growth inhibition is 6%.

For the molecule `Cc1nc2ccccc2nc1NNc1ccccc1`, the growth inhibition was 3%.

For `CN(C)[C@@H]1C(=O)C(C(N)=O)=C(O)[C@@]2(O)C(=O)C3=C(O)c4c(O)cccc4C[C@H]3C[C@@H]12`, the growth inhibition was -5%.

Values taken from PubChem BioAssay (NCI).
